# Assay results as given in PubChem BioAssay (EPA / NIEHS).
# Active and inactive are the calls of the source. How the source made its calls: active means hit-call score of the fitted dose curve at least 0.9, where 1 is the maximum; inactive means score below 0.9.
# How the values were obtained:
# [1] = target: Bile acid receptor (Homo sapiens) (UniProt Q96RI1); assay: ATG_IR1_CIS: Attagene CIS-FACTORIAL HepG2 Assay for human Nuclear Receptor Subfamily 1 Group H Member 4 (NR1H4), IR1 submotif (AID 2282946); conditions: IR1 reporter transcription, actives raise or lower the signal
# Method in brief: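 Cells (human HepG2) carry transiently transfected cis-promoter reporter transcription units. Compounds are incubated 24 h, total RNA is reverse-transcribed and amplified, and labelled fragments are resolved by capillary electrophoresis. Curves use DMSO as baseline.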
# [2] = ATG_GRE_CIS: Attagene CIS-FACTORIAL HepG2 Assay for human Glucocorticoid Response Elements (GRE) (AID 2282947); conditions: HepG2 GRE cis-reporter, Attagene multiplex mRNA; actives raise or lower the signal
# Method in brief: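 Assay uses human hepatoma HepG2 cells transfected with cis-promoter reporter units, exposed 24 h. mRNA from reporters detected by RT-PCR plus capillary electrophoresis; DMSO serves as negative control and baseline.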
# [3] = ATG_ISRE_CIS: Attagene CIS-FACTORIAL HepG2 Assay for human Interferon Regulatory Factor 1 (IRF1) binding to an Interferon-Stimulated Response Element (ISRE) (AID 2282948); conditions: HepG2 ISRE cis-reporter (Attagene), mRNA transcription readout; actives raise or lower the signal
# Method in brief: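 Transiently transfected HepG2 cells carrying cis-element reporter units, dosed 24 hours. Reporter mRNA quantified by RT-PCR, fluorescent primer extension, HpaI digestion and capillary electrophoresis. Bidirectional fitting relative to DMSO.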
# [4] = ATG_M_06_CIS: Attagene CIS-FACTORIAL HepG2 Assay for M06 Transcription Factor (Internal Marker) (AID 2282950); conditions: HepG2 Attagene CIS-FACTORIAL M06 internal marker reporter; actives raise or lower the signal
# Method in brief: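 HepG2 liver cells, 24 h exposure. Reporter transcripts from transfected cis-element constructs quantified by RT-PCR/capillary electrophoresis fluorescence. Bidirectional curve fit against DMSO.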
# [5] = target: Hypoxia-inducible factor 1-alpha (Homo sapiens) (UniProt Q16665); assay: ATG_HIF1a_CIS: Attagene CIS-FACTORIAL HepG2 Assay for human Hypoxia Inducible Factor 1 (HIF1A) (AID 2282951); conditions: HepG2 Attagene cis-factorial HIF1a reporter transcription; actives raise or lower the signal
# Method in brief: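 In this multiplexed cell assay, HepG2 cells bearing transfected cis reporters are dosed for 24 h and reporter mRNA is read by RT-PCR plus capillary electrophoresis; signal increases and decreases are both scored against DMSO.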
# [6] = target: Hepatocyte nuclear factor 6 (Homo sapiens) (UniProt Q9UBC0); assay: ATG_HNF6_CIS: Attagene CIS-FACTORIAL HepG2 Assay for human Hepatocyte Nuclear Factor 6 (HNF6) (AID 2282952); conditions: HepG2 Attagene cis-factorial HNF6 reporter transcription; actives raise or lower the signal
# Method in brief: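 Multiplexed mRNA reporter assay in transfected HepG2; 24 h dosing; RT-PCR plus capillary electrophoresis fluorescence; DMSO-referenced bidirectional curve fitting.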
# [7] = target: Heat shock factor protein 1 (Homo sapiens) (UniProt Q00613); assay: ATG_HSE_CIS: Attagene CIS-FACTORIAL HepG2 Assay for human Heat Shock Transcription Factor 1 (HSE) (AID 2282953); conditions: HepG2 HSE cis-reporter, Attagene RNA transcription; actives raise or lower the signal
# Method in brief: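 Endogenous transcription factor activity captured via cis-promoter reporter units transfected into HepG2; treatment lasted 24 h. Fluorescence intensity of reporter fragments analysed with bidirectional curve fitting, DMSO baseline.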
# [8] = ATG_MRE_CIS: Attagene CIS-FACTORIAL HepG2 Assay for human Metal Responsive Element (MRE) (AID 2282954); conditions: HepG2 MRE cis-reporter transcription, Attagene multiplex; actives raise or lower the signal
# Method in brief: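 After a 24 h chemical exposure, transiently transfected HepG2 cells yield RNA whose reporter sequences are amplified, FAM-labelled and sized by capillary electrophoresis. Curves are fitted bidirectionally relative to DMSO.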
# [9] = ATG_PBREM_CIS: Attagene CIS-FACTORIAL HepG2 Assay for human Phenobarbital-responsive Enhancer Module (PBREM) (AID 2282955); conditions: HepG2 PBREM cis-reporter, Attagene multiplexed transcription; actives raise or lower the signal
# Method in brief: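 After a 24 h incubation with test chemical, transfected HepG2 cells yield total RNA; reporter-specific RT-PCR products are fluorescently labelled, HpaI-digested and resolved by capillary electrophoresis against ROX size standards.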
# [10] = target: Paired box protein Pax-6 (Homo sapiens) (UniProt P26367); assay: ATG_Pax6_CIS: Attagene CIS-FACTORIAL HepG2 Assay for human Paired Box 6 (PAX6) (AID 2282956); conditions: HepG2 CIS-FACTORIAL PAX6 reporter transcription, RNA readout; actives raise or lower the signal
# Method in brief: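 HepG2 cells transiently transfected with cis-promoter-driven multiplexed reporter units sensing endogenous transcription factor activity; 24 h chemical exposure. Reporter mRNA quantified by RT-PCR, 6-FAM labelling, HpaI digestion and capillary electrophoresis; bidirectional fit versus DMSO baseline.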
# [11] = ATG_PXRE_CIS: Attagene CIS-FACTORIAL HepG2 Assay for human Pregnane X Receptor Element (PXRE) (AID 2282957); conditions: HepG2 Attagene CIS-FACTORIAL PXRE reporter, mRNA; actives raise or lower the signal
# Method in brief: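 Cells: HepG2, transiently transfected reporter units under cis promoter control. Exposure: 24 h. Detection: reporter mRNA via RT-PCR/CE fluorescence; bidirectional fitting, DMSO-referenced.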
# [12] = ATG_PPRE_CIS: Attagene CIS-FACTORIAL HepG2 Assay for human Peroxisome Proliferator-activated Response Element (PPRE) (AID 2282958); conditions: HepG2 PPRE cis-element reporter, Attagene transcription factor profiling; actives raise or lower the signal
# Method in brief: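 Multiplexed reporter transcription units under cis-regulatory promoters were transfected into HepG2 cells to capture endogenous factor activity. A 24 h incubation preceded RNA isolation and fluorescent RT-PCR fragment analysis.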
# [13] = ATG_RORE_CIS: Attagene CIS-FACTORIAL HepG2 Assay for human RAR-related Orphan Receptor Element (RORE) (AID 2282959); conditions: HepG2 Attagene cis-factorial RORE reporter, mRNA; actives raise or lower the signal
# Method in brief: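 Fluorescence intensity of reporter-specific cDNA fragments, separated by capillary electrophoresis, gives the signal. Source: HepG2 liver cells transiently transfected with cis-element reporters and exposed 24 h; DMSO-normalized bidirectional fit.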
# [14] = ATG_Sox_CIS: Attagene CIS-FACTORIAL HepG2 Assay for human SRY-box transcription factor (SOX) (AID 2282960); conditions: HepG2 Attagene cis-factorial SOX reporter, mRNA; actives raise or lower the signal
# Method in brief: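 After 24 h of chemical treatment, transfected HepG2 reporter cells are lysed for total RNA. Transcript levels come from RT-PCR with labelled primer extension and capillary electrophoresis, analysed bidirectionally versus DMSO.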
# [15] = target: Transcription factor Sp1 (Homo sapiens) (UniProt P08047); assay: ATG_Sp1_CIS: Attagene CIS-FACTORIAL HepG2 Assay for human Specificity Protein 1 (Sp1) (AID 2282961); conditions: HepG2 Sp1 cis-reporter transcription, actives raise or lower the signal
# Method in brief: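 Sp1-driven reporter mRNA, read as capillary electrophoresis fluorescence after RT-PCR, in transiently transfected HepG2 cells dosed for 24 h; signal change in either direction relative to DMSO.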
# [16] = ATG_SREBP_CIS: Attagene CIS-FACTORIAL HepG2 Assay for human Sterol Regulatory Element Binding (SREBP) (AID 2282962); conditions: HepG2 Attagene cis-factorial SREBP reporter, mRNA; actives raise or lower the signal
# Method in brief: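 HepG2 cells transiently transfected with multiplexed cis-promoter reporter units sensing endogenous transcription factors; reporter mRNA measured 24 h after dosing by RT-PCR, 6-FAM labeling, HpaI digestion and capillary electrophoresis. Bidirectional fit versus DMSO.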
# [17] = ATG_TA_CIS: Attagene CIS-FACTORIAL HepG2 Assay for human TA Basal Promoter (AID 2282964); conditions: HepG2 Attagene CIS-factorial TA basal promoter reporter; actives raise or lower the signal
# Method in brief: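 Fluorescence from labelled RT-PCR reporter fragments, separated by capillary electrophoresis, gives the signal. Cells: HepG2 transiently carrying multiple reporter units, 24 h chemical dosing. Gain or loss relative to DMSO.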
# [18] = ATG_TCF_b_cat_CIS: Attagene CIS-FACTORIAL HepG2 Assay for human T-Cell-Factor with beta-catenin (TCF/b-cat) (AID 2282965); conditions: HepG2 TCF/beta-catenin cis-reporter transcription, actives raise or lower the signal
# Method in brief: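 Endogenous transcription factor activity is captured through cis-promoter reporter constructs transiently introduced into human HepG2 liver cells. Induced reporter mRNA is measured after 24 h and fitted bidirectionally relative to DMSO.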
# [19] = ATG_M_32_CIS: Attagene CIS-FACTORIAL HepG2 Assay for M32 Transcription Factor (Internal Marker) (AID 2282949); conditions: HepG2 Attagene cis-factorial M32 reporter, mRNA; actives raise or lower the signal;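 further: background control marker of the multiplexed CIS panel rather than a real target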
# Method in brief: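 Internal background marker read-out: RT-PCR/capillary electrophoresis fluorescence of reporter transcripts from transiently transfected HepG2 cells after 24 h chemical exposure. Activity fitted bidirectionally relative to DMSO negative control.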
# [20] = target: Signal transducer and activator of transcription 3 (Homo sapiens) (UniProt P40763); assay: ATG_STAT3_CIS: Attagene CIS-FACTORIAL HepG2 Assay for human Signal Transducer and Activator of Transcription 3 (STAT3) (AID 2282963); conditions: HepG2, Attagene cis-factorial STAT3 reporter transcription; actives raise or lower the signal
# Method in brief: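 After a 24 h compound incubation, total RNA from MRTU-transfected HepG2 cells was converted to cDNA and reporter sequences PCR-amplified, labelled and profiled by capillary electrophoresis. Gain and loss of signal were referenced to DMSO.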
# Chain of Transcription factor Sp1 (Homo sapiens) (P08047 whole entry, looked up): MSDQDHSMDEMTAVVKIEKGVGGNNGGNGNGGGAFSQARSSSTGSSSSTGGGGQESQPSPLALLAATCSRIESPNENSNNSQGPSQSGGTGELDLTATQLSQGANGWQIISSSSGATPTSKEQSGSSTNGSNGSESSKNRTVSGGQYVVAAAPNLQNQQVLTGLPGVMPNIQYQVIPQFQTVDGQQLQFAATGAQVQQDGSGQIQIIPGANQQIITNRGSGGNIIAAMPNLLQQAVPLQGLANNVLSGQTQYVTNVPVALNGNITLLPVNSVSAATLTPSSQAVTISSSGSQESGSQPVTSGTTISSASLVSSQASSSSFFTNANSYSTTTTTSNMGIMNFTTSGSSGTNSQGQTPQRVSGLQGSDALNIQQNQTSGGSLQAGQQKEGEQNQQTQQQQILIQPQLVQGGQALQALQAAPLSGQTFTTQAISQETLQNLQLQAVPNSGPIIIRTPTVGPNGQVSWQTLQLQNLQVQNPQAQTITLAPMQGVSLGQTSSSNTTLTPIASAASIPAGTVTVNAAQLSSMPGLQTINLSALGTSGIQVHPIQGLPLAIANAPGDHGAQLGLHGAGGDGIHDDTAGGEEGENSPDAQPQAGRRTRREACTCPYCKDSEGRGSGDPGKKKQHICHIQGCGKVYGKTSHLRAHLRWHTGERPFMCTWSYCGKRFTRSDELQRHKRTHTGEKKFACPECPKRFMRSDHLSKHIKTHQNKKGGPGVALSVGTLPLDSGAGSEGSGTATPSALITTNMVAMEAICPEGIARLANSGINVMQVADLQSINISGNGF
# Chain of Heat shock factor protein 1 (Homo sapiens) (Q00613 whole entry, looked up, the tested form may be a part): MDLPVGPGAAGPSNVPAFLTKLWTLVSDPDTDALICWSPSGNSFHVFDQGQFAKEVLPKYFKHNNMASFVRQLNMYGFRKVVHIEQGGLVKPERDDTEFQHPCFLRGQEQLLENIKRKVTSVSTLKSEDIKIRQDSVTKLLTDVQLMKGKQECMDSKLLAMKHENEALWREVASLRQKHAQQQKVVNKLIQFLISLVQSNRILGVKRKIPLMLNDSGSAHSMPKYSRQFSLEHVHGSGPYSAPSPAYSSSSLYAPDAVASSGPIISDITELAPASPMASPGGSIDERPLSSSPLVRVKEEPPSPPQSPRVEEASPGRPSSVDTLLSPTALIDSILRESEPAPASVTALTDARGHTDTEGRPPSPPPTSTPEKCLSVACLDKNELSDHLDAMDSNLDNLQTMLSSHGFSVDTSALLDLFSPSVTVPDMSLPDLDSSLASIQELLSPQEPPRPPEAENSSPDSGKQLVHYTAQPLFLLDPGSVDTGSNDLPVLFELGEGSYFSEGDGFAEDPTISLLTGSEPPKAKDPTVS
# Chain of Signal transducer and activator of transcription 3 (Homo sapiens) (P40763 whole entry, looked up): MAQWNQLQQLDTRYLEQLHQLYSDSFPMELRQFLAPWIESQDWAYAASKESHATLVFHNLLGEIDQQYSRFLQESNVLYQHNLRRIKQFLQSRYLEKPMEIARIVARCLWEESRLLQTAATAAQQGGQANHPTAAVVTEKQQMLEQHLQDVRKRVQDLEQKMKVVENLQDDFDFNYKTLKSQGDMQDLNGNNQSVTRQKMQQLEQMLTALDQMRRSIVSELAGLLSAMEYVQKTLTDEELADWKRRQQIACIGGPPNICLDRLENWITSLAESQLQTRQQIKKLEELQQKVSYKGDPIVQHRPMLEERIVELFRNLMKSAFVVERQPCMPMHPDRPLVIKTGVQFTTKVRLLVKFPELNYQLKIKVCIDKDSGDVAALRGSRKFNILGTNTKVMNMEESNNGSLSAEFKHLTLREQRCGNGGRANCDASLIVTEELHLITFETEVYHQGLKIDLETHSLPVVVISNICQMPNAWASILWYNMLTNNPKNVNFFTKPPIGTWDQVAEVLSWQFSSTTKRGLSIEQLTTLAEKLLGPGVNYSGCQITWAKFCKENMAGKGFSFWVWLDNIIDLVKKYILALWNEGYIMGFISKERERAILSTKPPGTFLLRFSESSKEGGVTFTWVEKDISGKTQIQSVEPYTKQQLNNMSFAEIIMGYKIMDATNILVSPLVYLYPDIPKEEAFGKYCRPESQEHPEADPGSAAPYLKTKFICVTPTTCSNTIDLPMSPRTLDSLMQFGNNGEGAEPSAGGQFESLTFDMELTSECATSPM
# Chain of Hypoxia-inducible factor 1-alpha (Homo sapiens) (Q16665 whole entry, looked up): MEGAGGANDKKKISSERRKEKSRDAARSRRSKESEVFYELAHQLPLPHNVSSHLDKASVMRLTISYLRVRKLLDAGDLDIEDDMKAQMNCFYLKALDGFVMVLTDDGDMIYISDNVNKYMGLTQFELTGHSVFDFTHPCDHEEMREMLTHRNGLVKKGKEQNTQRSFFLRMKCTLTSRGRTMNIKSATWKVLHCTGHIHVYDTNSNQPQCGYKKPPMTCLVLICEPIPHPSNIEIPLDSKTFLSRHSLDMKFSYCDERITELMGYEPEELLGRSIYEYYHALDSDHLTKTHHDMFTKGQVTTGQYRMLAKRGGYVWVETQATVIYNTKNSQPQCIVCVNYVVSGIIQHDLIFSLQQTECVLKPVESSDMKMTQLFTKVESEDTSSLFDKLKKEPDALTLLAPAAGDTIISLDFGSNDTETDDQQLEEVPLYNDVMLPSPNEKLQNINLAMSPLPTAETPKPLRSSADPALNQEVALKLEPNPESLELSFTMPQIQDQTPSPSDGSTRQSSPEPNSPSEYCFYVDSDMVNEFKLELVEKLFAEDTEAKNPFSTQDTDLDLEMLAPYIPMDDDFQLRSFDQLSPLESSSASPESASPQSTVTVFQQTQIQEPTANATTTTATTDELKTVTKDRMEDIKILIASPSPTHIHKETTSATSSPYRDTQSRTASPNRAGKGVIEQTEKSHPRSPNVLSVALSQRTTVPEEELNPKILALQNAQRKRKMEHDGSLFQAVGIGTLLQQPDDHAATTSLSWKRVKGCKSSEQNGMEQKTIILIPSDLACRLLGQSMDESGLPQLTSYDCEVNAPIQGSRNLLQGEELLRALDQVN
# Chain of Bile acid receptor (Homo sapiens) (Q96RI1 whole entry, looked up, the tested form may be a part): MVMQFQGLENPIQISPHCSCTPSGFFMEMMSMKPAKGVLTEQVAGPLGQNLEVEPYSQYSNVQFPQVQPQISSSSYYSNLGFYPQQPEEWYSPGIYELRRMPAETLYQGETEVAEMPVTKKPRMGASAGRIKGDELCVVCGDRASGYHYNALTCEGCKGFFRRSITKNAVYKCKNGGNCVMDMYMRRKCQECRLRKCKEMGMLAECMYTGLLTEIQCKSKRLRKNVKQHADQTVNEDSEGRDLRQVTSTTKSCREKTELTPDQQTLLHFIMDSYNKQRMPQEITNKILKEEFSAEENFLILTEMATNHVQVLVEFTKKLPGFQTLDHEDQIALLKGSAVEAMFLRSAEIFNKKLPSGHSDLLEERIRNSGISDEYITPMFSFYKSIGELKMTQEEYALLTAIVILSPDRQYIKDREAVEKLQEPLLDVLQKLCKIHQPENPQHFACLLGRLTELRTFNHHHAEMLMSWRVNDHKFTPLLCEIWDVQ
# Chain of Hepatocyte nuclear factor 6 (Homo sapiens) (Q9UBC0 whole entry, looked up): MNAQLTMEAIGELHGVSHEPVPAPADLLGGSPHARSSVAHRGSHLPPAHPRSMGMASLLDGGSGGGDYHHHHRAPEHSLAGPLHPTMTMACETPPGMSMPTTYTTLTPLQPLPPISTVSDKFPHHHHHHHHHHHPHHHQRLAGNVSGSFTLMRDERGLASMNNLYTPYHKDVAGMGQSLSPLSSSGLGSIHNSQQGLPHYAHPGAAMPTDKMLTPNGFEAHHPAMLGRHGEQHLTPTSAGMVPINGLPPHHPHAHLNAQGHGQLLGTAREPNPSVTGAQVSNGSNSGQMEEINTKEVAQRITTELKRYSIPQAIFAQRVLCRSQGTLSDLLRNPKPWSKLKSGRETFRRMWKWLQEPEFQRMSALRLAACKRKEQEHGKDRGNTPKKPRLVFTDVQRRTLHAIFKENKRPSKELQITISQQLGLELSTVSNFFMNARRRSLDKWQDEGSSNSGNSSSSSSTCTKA
# Chain of Paired box protein Pax-6 (Homo sapiens) (P26367 whole entry, looked up): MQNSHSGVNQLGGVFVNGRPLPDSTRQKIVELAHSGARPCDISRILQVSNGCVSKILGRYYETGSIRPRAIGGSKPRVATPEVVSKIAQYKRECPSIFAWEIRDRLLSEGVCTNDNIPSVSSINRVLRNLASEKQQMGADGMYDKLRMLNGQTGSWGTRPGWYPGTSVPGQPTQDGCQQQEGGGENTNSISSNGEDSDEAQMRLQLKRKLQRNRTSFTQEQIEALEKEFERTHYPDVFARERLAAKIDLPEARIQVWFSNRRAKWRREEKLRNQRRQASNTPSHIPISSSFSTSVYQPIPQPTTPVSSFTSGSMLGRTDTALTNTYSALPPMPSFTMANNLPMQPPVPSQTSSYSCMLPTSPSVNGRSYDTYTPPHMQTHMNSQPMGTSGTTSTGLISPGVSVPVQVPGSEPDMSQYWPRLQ
smiles,measurement,setting,value
CC(CCO)CCCC(C)(C)O (stereo not drawn),outcome,[1],inactive
same,outcome,[2],inactive
same,outcome,[3],inactive
same,outcome,[4],inactive
same,outcome,[5],inactive
same,outcome,[6],inactive
same,outcome,[7],inactive
same,outcome,[8],inactive
same,outcome,[9],inactive
same,outcome,[10],inactive
same,outcome,[11],inactive
same,outcome,[12],inactive
same,outcome,[13],inactive
same,outcome,[14],inactive
same,outcome,[15],inactive
same,outcome,[16],inactive
same,outcome,[17],inactive
same,outcome,[18],inactive
CCCCCCCCCCCCSC,outcome,[1],inactive
same,outcome,[2],inactive
same,outcome,[3],inactive
same,outcome,[19],inactive
same,outcome,[4],inactive
same,outcome,[6],inactive
same,outcome,[7],inactive
same,outcome,[8],inactive
same,outcome,[9],inactive
same,outcome,[10],inactive
same,AC50,[11],27.3 µM (active)
same,outcome,[12],inactive
same,outcome,[13],inactive
same,outcome,[14],inactive
same,outcome,[15],inactive
same,outcome,[16],inactive
same,outcome,[20],inactive
same,outcome,[18],inactive
C=CCOC(=O)CCC1CCCCC1,outcome,[1],inactive
same,outcome,[2],inactive
same,outcome,[3],inactive
same,outcome,[4],inactive
same,outcome,[5],inactive
same,outcome,[6],inactive
same,outcome,[8],inactive
same,outcome,[9],inactive
same,outcome,[10],inactive
same,outcome,[11],inactive
same,outcome,[12],inactive
same,outcome,[14],inactive
same,outcome,[15],inactive
same,outcome,[16],inactive
same,outcome,[20],inactive
same,outcome,[17],inactive
CCC(O)CO (stereo not drawn),outcome,[1],inactive
same,outcome,[2],inactive
same,outcome,[19],inactive
same,outcome,[4],inactive
same,outcome,[5],inactive
same,outcome,[7],inactive
same,outcome,[8],inactive
same,outcome,[9],inactive
same,outcome,[10],inactive
same,AC50,[11],0.0826 µM (active)
same,outcome,[12],inactive
same,outcome,[14],inactive
same,outcome,[15],inactive
same,outcome,[16],inactive
same,outcome,[17],inactive
same,outcome,[18],inactive
COc1cc2ncnc(Nc3cccc(Cl)c3)c2cc1OC,outcome,[1],inactive
same,outcome,[2],inactive
same,outcome,[19],inactive
same,outcome,[4],inactive
same,outcome,[6],inactive
same,outcome,[7],inactive
same,AC50,[8],20.1 µM (active)
same,AC50,[10],25 µM (active)
same,outcome,[11],inactive
same,outcome,[12],inactive
same,outcome,[14],inactive
same,outcome,[15],inactive
same,outcome,[16],inactive
same,outcome,[20],inactive
same,AC50,[17],9.84 µM (active)
same,AC50,[18],6.77 µM (active)
NNc1nc(-c2ccc(N)cc2)cs1,outcome,[1],inactive
same,outcome,[3],inactive
same,outcome,[19],inactive
same,outcome,[4],inactive
same,outcome,[5],inactive
same,outcome,[7],inactive
same,outcome,[8],inactive
same,outcome,[9],inactive
same,outcome,[10],inactive
same,outcome,[11],inactive
same,outcome,[12],inactive
same,outcome,[13],inactive
same,outcome,[14],inactive
same,outcome,[15],inactive
same,outcome,[16],inactive
same,outcome,[20],inactive
same,outcome,[17],inactive
same,outcome,[18],inactive
c1ccc2sc(SN(C3CCCCC3)C3CCCCC3)nc2c1,outcome,[1],inactive
same,outcome,[3],inactive
same,outcome,[19],inactive
same,outcome,[4],inactive
same,outcome,[6],inactive
same,outcome,[7],inactive
same,outcome,[8],inactive
same,outcome,[9],inactive
same,outcome,[10],inactive
same,AC50,[11],0.698 µM (active)
same,outcome,[12],inactive
same,outcome,[14],inactive
same,outcome,[15],inactive
same,outcome,[16],inactive
same,outcome,[20],inactive
same,outcome,[17],inactive
C=CC(=O)NCOCC(C)C,outcome,[1],inactive
same,outcome,[3],inactive
same,outcome,[4],inactive
same,outcome,[5],inactive
same,outcome,[6],inactive
same,outcome,[7],inactive
same,outcome,[8],inactive
same,outcome,[10],inactive
same,AC50,[11],21 µM (active)
same,outcome,[14],inactive
same,outcome,[15],inactive
same,outcome,[16],inactive
same,outcome,[20],inactive
same,outcome,[17],inactive
same,outcome,[18],inactive
